Experimental data published in PubChem BioAssay (NCI).
This is part of a sample that, as a whole, favours compounds with a hit. Of some 79,000 tested, about 15% had one in any assay. Calls of active or inactive are those of the source. Cut-off read from the data, not from the text of the source: active = growth inhibition above about 70%; inactive = the rest.

Key:
[1] = NCI Yeast Anticancer Drug Screen. Data for the rad52 strain (AID 147);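 note: 0% = growth of vehicle-treated control cultures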; settings: S. cerevisiae rad52 mutant growth inhibition, active compounds read high
In short: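 Read-out: growth inhibition versus vehicle-treated controls. Cells were a DNA repair-deficient yeast strain treated with compounds.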

[2] = NCI Yeast Anticancer Drug Screen. Data for the wt1 strain (AID 149);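 note: 0% = growth of vehicle-treated wt1 cultures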; settings: S. cerevisiae wt1 strain (SPY 50644) growth inhibition, active compounds read high
In short: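 Yeast wt1 strain exposed to compounds; growth inhibition measured relative to vehicle-treated controls.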

[3] = NCI Yeast Anticancer Drug Screen. Data for the rad50EPP+ strain (AID 151);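 note: 0% = growth of vehicle-treated control cultures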; settings: S. cerevisiae rad50 mutant strain, active compounds read high
In short: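 Growth inhibition read against vehicle controls in rad50EPP+ yeast, a strain altered in DNA damage repair, after compound exposure.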

[4] = NCI Yeast Anticancer Drug Screen. Data for the mgt1 strain (AID 153); settings: S. cerevisiae mgt1 mutant growth inhibition, active compounds read high
In short: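 mgt1 yeast grown with test compound; read-out is growth inhibition versus vehicle-treated cultures.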

[5] = NCI Yeast Anticancer Drug Screen. Data for the rad50 strain (AID 155);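 note: 0% = growth of vehicle-only cultures of the same strain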; settings: S. cerevisiae rad50 strain growth inhibition, active compounds read high
In short: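 Yeast carrying a defined DNA repair defect were exposed to test compounds, and growth was compared with vehicle-treated controls to give percent inhibition.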

[6] = NCI Yeast Anticancer Drug Screen. Data for the mec2-1 strain (AID 157); settings: S. cerevisiae mec2-1 strain, active compounds read high
In short: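 Yeast mec2-1 mutant treated with compound. Readout: growth inhibition vs vehicle controls.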

[7] = NCI Yeast Anticancer Drug Screen. Data for the rad14 strain (AID 159);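 note: 0% = growth of vehicle-treated control cultures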; settings: S. cerevisiae rad14 strain growth inhibition, active compounds read high
In short: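 Yeast cells carrying a defined DNA-repair defect were exposed to compounds, and growth inhibition was calculated relative to vehicle-treated control cultures.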

[8] = NCI Yeast Anticancer Drug Screen. Data for the sgs1 mgt1 strain (AID 161);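 note: 0% = growth of cultures given vehicle only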; settings: S. cerevisiae sgs1 mgt1 strain, active compounds read high
In short: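 Mutant yeast exposed to compound; growth scored against vehicle-only wells.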

[9] = NCI Yeast Anticancer Drug Screen. Data for the CLN2oe strain (AID 163);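 note: 0% = growth of vehicle-only control cultures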; settings: S. cerevisiae CLN2oe strain, active compounds read high
In short: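 Read-out: yeast growth inhibition, expressed relative to vehicle-only controls. The strain bears an engineered cell-cycle alteration.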

[10] = NCI Yeast Anticancer Drug Screen. Data for the cln2 rad14 strain (AID 165);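 note: 0% = growth equal to vehicle treated cultures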; settings: S. cerevisiae cln2 rad14 strain, active compounds read high
In short: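 cln2 rad14 yeast strain; compound exposure; growth inhibition read vs vehicle controls.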

[11] = NCI Yeast Anticancer Drug Screen. Data for the bub3 strain (AID 167); settings: S. cerevisiae bub3 mutant strain, active compounds read high
In short: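 Compounds were applied to a genetically altered yeast strain carrying a cell-cycle control defect. Growth inhibition was scored against vehicle-treated controls.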

[12] = NCI Yeast Anticancer Drug Screen. Data for the wt2 strain (AID 169);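 note: 0% = growth of vehicle-treated yeast cultures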; settings: S. cerevisiae wt2 strain growth inhibition, active compounds read high
In short: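 Read-out: growth inhibition versus vehicle-treated control cultures after compound exposure of the yeast strain.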

[13] = NCI Yeast Anticancer Drug Screen. Data for the mlh1 strain (AID 171);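 note: 0% = growth of vehicle-treated control cultures of the same strain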; settings: S. cerevisiae mlh1 strain growth inhibition, active compounds read high
In short: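 Read-out: growth inhibition versus vehicle controls. Strain: engineered yeast with a defined DNA repair or cell cycle defect, compound-treated.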

[14] = NCI Yeast Anticancer Drug Screen. Data for the sgs1 strain (AID 173);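 note: 0% = growth of vehicle-only control cultures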; settings: S. cerevisiae sgs1 mutant, active compounds read high
In short: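 Read-out: yeast growth inhibition relative to vehicle controls, following compound exposure of a strain with a defined DNA repair/cell cycle alteration.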

[15] = NCI Yeast Anticancer Drug Screen. Data for the mlh1 rad18 strain (AID 175); settings: S. cerevisiae mlh1 rad18 strain growth inhibition, active compounds read high
In short: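 Yeast w/ defined DNA-repair lesions; compound exposure; growth vs vehicle controls → % inhibition.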

[16] = NCI Yeast Anticancer Drug Screen. Data for the rad18 strain (AID 177); settings: S. cerevisiae rad18 mutant growth inhibition, active compounds read high
In short: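 Readout: growth inhibition vs vehicle controls. Cells: genetically altered yeast strain, DNA repair defect.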

[17] = at 5.0 µM (retest, dose inferred, filed as 0.5)
[18] = at 50.0 µM (retest, dose inferred, filed as 5.0)

Measured: growth inhibition

O=[N+]([O-])c1cc2no[n+]([O-])c2cc1N1CCCCC1
inactive: [1]; at 1.2 µM 31% | [1]; at 3.7 µM 65% | [2]; at 1.2 µM -32% | [2]; at 3.7 µM 53% | [3]; at 1.2 µM 26% | [4]; at 1.2 µM 4% | [4]; at 3.7 µM 56% | [5]; at 1.2 µM 22% | [5]; at 3.7 µM 62% | [5]; [17] 24% | [6]; at 1.2 µM 28% | [6]; [17] 41% | [7]; at 1.2 µM -8% | [7]; at 3.7 µM 56% | [8]; [17] 1% | [8]; [18] -4% | [9]; at 1.2 µM 27% | [9]; at 3.7 µM 60% | [10]; [17] 0% | [10]; [18] -46% | [11]; at 1.2 µM -24% | [11]; at 3.7 µM -8% | [11]; [17] -2% | [11]; [18] -16% | [12]; at 1.2 µM 0% | [13]; at 1.2 µM 24% | [13]; at 3.7 µM 68% | [14]; at 1.2 µM 51% | [15]; [17] 51% | [16]; at 1.2 µM 31%
active: [1]; at 11.0 µM 98% | [1]; at 33.0 µM 96% | [1]; at 100.0 µM 95% | [2]; at 11.0 µM 99% | [2]; at 33.0 µM 98% | [2]; at 100.0 µM 97% | [3]; at 3.7 µM 83% | [3]; at 11.0 µM 98% | [3]; at 33.0 µM 99% | [3]; at 100.0 µM 98% | [4]; at 11.0 µM 98% | [4]; at 33.0 µM 98% | [4]; at 100.0 µM 98% | [5]; at 11.0 µM 93% | [5]; at 33.0 µM 96% | [5]; [18] 74% | [5]; at 50.0 µM 90% | [5]; at 100.0 µM 95% | [6]; at 3.7 µM 82% | [6]; at 11.0 µM 98% | [6]; at 33.0 µM 98% | [6]; [18] 93% | [6]; at 50.0 µM 92.8% | [6]; at 100.0 µM 97% | [7]; at 11.0 µM 99% | [7]; at 33.0 µM 99% | [7]; at 100.0 µM 98% | [8]; at 50.0 µM 92.4% | [9]; at 11.0 µM 96% | [9]; at 33.0 µM 97% | [9]; at 100.0 µM 97% | [10]; at 50.0 µM 90.7% | [11]; at 11.0 µM 71% | [11]; at 33.0 µM 96% | [11]; at 50.0 µM 91.3% | [11]; at 100.0 µM 96% | [12]; at 3.7 µM 74% | [12]; at 11.0 µM 99% | [12]; at 33.0 µM 99% | [12]; at 100.0 µM 98% | [13]; at 11.0 µM 98% | [13]; at 33.0 µM 99% | [13]; at 100.0 µM 100% | [14]; at 3.7 µM 72% | [14]; at 11.0 µM 98% | [14]; at 33.0 µM 99% | [14]; at 100.0 µM 98% | [15]; [18] 89% | [15]; at 50.0 µM 91.5% | [16]; at 3.7 µM 73% | [16]; at 11.0 µM 97% | [16]; at 33.0 µM 97% | [16]; at 100.0 µM 96%
